# Screening results: PubChem BioAssay, several laboratories
# ADAM10 inh: inhibits human ADAM10; recombinant ADAM10, EDANS/DABCYL FRET peptide cleavage, 3 h; 370,000 tested, 0.62% active; AID 720582; inhibition, % at 7 µM;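 active = inhibition above a per-campaign cutoff equal to the mean of compounds falling between control-based bounds plus 3 SD, cut at about 20% in these data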
# AHR act: human AHR activation. P35869. AHR-responsive luciferase reporter cells, luminescence. activation, % at 5 µM. 320,000 tested, 2.5% active; in the data active = activation above about 47%
# KLK7 zymogen act: activators of human kallikrein-7 zymogen. P49862. purified proKLK7, EDANS-DABCYL substrate fluorescence; 100% is mature enzyme control, 0% vehicle. activation, % at 7 µM. 370,000 tested, 0.9% active;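 active = activation above the mean of all tested compounds plus 3 SD, computed per campaign excluding outliers beyond control limits, cut at about 13% in these data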
# ADAM17 inh: inhibits human ADAM17. inhibition, % at 6.95 µM. AID 720648. 370,000 tested, 0.83% active. recombinant ADAM17, EDANS/DABCYL FRET peptide cleavage;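 active = inhibition above the mean of compounds lying between control limits plus 3 SD, set per campaign, cut at about 8.5% in these data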
# Target sequence (P78536 215-824 limits assumed): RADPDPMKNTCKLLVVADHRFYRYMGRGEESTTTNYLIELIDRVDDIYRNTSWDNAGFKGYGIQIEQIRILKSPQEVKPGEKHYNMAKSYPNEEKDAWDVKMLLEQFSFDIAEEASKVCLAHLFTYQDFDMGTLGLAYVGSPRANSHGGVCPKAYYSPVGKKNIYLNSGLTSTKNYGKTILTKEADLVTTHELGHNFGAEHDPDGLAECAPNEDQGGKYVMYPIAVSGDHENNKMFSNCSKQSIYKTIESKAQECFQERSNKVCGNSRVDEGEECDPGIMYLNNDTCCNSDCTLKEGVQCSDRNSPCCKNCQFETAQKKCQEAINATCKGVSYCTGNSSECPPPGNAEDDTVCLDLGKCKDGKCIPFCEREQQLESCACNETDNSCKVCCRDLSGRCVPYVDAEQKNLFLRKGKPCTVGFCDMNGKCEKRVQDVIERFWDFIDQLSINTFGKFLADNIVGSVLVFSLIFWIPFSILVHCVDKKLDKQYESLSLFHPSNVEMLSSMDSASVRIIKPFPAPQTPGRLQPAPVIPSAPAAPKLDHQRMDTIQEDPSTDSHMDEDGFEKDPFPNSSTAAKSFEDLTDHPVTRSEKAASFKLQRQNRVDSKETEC
# rCAG binder: molecules binding r(CAG) RNA repeats; r(CAG) RNA repeat, TO-PRO-1 dye displacement fluorescence; inhibition, % at 3 µM; 370,000 tested, 1.3% active; AID 651821;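 active = inhibition above the plate cutoff, the mean of all test compounds on that plate plus 3 SD, cut at about 35% in these data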;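 note: higher means more dye released from RNA so lower well fluorescence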
# NR3A LBD binder: NR3A (human) ligand-binding domain modulation | Tm shift relative to glycine control, % at 25 µM | NR3A LBD differential scanning fluorimetry, Tm shift; 0% = protein alone, 100% = glycine-bound protein | 340,000 tested, 2.5% active;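 active = melting temperature shift of at least 10% of the positive control shift, at one fixed dose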
# A number is an active result; . = inactive; / = no result given. Compounds with a hit are over-represented: about 7% of the library has one in this group of screens.
SMILES,ADAM10 inh,AHR act,KLK7 zymogen act,ADAM17 inh,rCAG binder,NR3A LBD binder
Cc1ccc(C(=O)O)cc1NC(=S)NCCc1ccccc1,.,.,.,.,.,.
O=S(=O)(Nc1nc2ccccc2nc1Cl)c1ccc2ccccc2c1,.,.,.,.,48.8,.
Oc1cc(OCc2ccccc2)ccc1-c1[nH]ncc1-c1ccccc1,.,.,.,.,.,17
NC(=O)C1CCN(c2nc(-c3ccc4c(c3)OCCCO4)cs2)CC1,.,/,/,.,/,/
COc1ccc(-c2nnc(SCC(=O)NN=C(C)c3cccc4ccccc34)n2-c2ccc(C)cc2)cc1,.,/,.,.,.,/
COC(=O)[C@]12C[C@H](CC(=O)N3CCC(c4ccccc4)CC3)C(=O)N(Cc3ccc(Cl)cc3Cl)C1=C[C@H](COCc1ccccc1)O[C@@H]2C,.,/,.,.,.,/
O=C(COc1ccccc1Br)N1CCN(c2ccccc2)CC1,.,.,.,.,.,.
COc1ccc(S(=O)(=O)N2CCCCC2)cc1NC(=O)c1ccc(OC)c(OC)c1,.,/,.,.,.,.
COc1ccc([N+](=O)[O-])cc1NC(=O)c1cncc(Br)c1,.,70.0,.,.,.,.
CCOc1ccc(NC(=O)CC2C(=O)N(c3ccc(OC)c(Cl)c3)C(=S)N2C2CC2)cc1 (stereo not drawn),.,.,.,.,.,24.6
O=C(/C=C/c1ccco1)Nc1ccc(-c2nc3ccccc3[nH]2)cc1,.,.,.,.,.,30
Cc1cccc(Nc2nnc(SC/C(O)=C(\C#N)c3nc4ccccc4[nH]3)s2)c1,.,.,.,.,.,10
CN1OC[C@@H]2CN[C@H](c3ccc(N4CCCCC4)cc3)C[C@@H]21,.,/,.,.,.,/
O=C(c1ccccc1)N1CCC(Oc2cccnc2)CC1,.,/,.,.,.,/
Cc1cc(N/N=C/c2cccc(F)c2)nc(NCc2ccccc2)n1,.,.,.,.,.,15
C=CCN1[C@H](C#N)[C@@H](c2ccc(C#Cc3cccc(OC)c3)cc2)[C@H]1CO,.,/,.,.,.,/
Cc1cc(NC(=O)CSc2ccc(-c3nc4cc(C)c(C)cc4[nH]3)cn2)no1,/,.,/,/,/,.
C[C@@H](O[Si](c1ccccc1)(c1ccccc1)C(C)(C)C)[C@@H]1NC(=O)[C@@H]2C[C@]3(Br)c4ccccc4N(S(=O)(=O)c4ccccc4)[C@@H]3N2C1=O,.,/,/,.,/,/
CC(=O)c1c(C)nc(-c2ccccc2)nc1NC(=O)C(C)C,.,.,.,.,.,.
O=C(Cn1c(=O)c2cccn2c2ccc(F)cc21)NCCCN1CCN(c2ccccc2F)CC1,.,.,.,.,.,13
C[C@@H](CSc1ccc(Br)cc1)CN1CC[C@H](C(C)(C)C)CCC1=O,.,.,.,.,.,10
CCOc1ccc(S(=O)(=O)NCCC(=O)NCCOc2ccccc2OC)cc1,.,.,.,.,.,21
O=c1c2ccccc2nnn1CSc1ccccc1,.,60.4,.,.,.,.
Cc1nc(-c2ccc(C(=O)Nc3ccc(F)cc3)cc2)cs1,.,.,.,.,.,11
Cc1[nH]nc(-c2ccc(O)cc2O)c1-c1nc2ccccc2s1,.,73,.,.,.,.
SMILES,ADAM10 inh,AHR act,KLK7 zymogen act,ADAM17 inh,rCAG binder,NR3A LBD binder
O=C(CN1C(=O)NC2(CCCCC2)C1=O)Nc1ccc2[nH]c(=O)[nH]c2c1,.,.,.,.,.,.
Cc1ccc2c(c1)N(C(=O)CSc1nncn1C)C(C)(C)c1ssc(=S)c1-2,.,.,.,8.8,.,.
Cc1cccc(OCCOC(=O)C2CCN(S(=O)(=O)c3ccc(C)c(C)c3)CC2)c1,.,.,.,.,.,.
Cc1ccc(N=Nc2c(C)[nH]n(C(N)=S)c2=O)cc1,.,50.6,.,.,.,.
CN(CCc1ccccn1)C(=S)NC(=O)c1ccco1,.,.,.,.,.,.
O=C(CC1C=CCC1)OCCN1CCN(C2CN(Cc3cn(Cc4ccccc4Cl)nn3)S(=O)(=O)C2)CC1 (stereo not drawn),.,/,.,.,.,/
O=c1c2ccccc2nnn1CSc1ccc2ccccc2n1,.,.,.,.,.,.
Cc1cc(C(C)(C)C)ccc1OCCn1ccnc1,.,49.7,.,.,.,.
O=C1c2ccccc2-c2onc3ccc(NCCCn4ccnc4)c1c23,/,60,/,/,/,.
CN1C/C(=C/c2cccnc2)C(=O)/C(=C/c2cccnc2)C1,.,.,.,.,.,20
CN(Cc1ccccc1)S(=O)(=O)c1ccc(Cl)c(C(=O)N2CCOCC2)c1,.,/,.,.,.,/
O=[N+]([O-])c1ccc(COc2ccc(-c3[nH]ncc3-c3ccccc3)c(O)c2)cc1,.,57,.,.,.,25
COC(=O)[C@]12C[C@H](CC(=O)N3CCN(C(=O)C4CC4)CC3)C(=O)N(CCc3ccc(OC)c(OC)c3)C1=C[C@H](C1CCCC1)O[C@@H]2C,.,/,.,.,.,/
C=CCNc1nc(NCCO)nc(N2CCCC2)n1,.,65,.,.,.,.
COc1ccccc1C(=O)NC(=S)Nc1ccc(NC(=O)c2ccco2)cc1,.,.,.,.,.,.
C/C(=N\O)C(C)(C)Nc1ccccc1F,.,.,.,.,.,.
CN(C(=S)Nc1ccc(SC(F)F)cc1)C(c1ccccc1)c1ccccc1,.,.,.,.,.,.
CC(C)(C)C(=O)/C=c1\[nH]c(=O)/c(=C\c2ccccc2F)s1,.,53,.,.,.,.
COc1ccc(C2=NOC(C(=O)NCc3ccco3)C2)cc1 (stereo not drawn),.,.,.,.,.,11
Brc1ccc(Nc2ncnc3[nH]ncc23)cc1,.,.,.,.,.,26
COc1ccc2c3c([nH]c2c1)C1=NCC[C@]12c1ccccc1N=CN2CC3,.,/,/,.,/,/
CC1(C(=O)NS(=O)(=O)C2CC2)CCCN(C(=O)c2c(F)cccc2F)C1 (stereo not drawn),.,/,.,.,.,/
O=S(=O)(Nc1c(O)ccc2ccccc12)c1ccc(F)cc1,.,55,.,.,.,.
C(#CC1=CCCCC1)CNCc1ccccc1,.,/,.,.,.,/
CCCc1cc(-c2nc(-c3ccc(Br)cc3)cs2)ccn1,.,47,.,.,.,.
CCC(Sc1ncccc1C(=O)O)C(=O)N1CCOCC1 (stereo not drawn),.,.,.,.,.,.
COc1ccccc1C(O)Cc1nc2ccccc2n1C (stereo not drawn),.,.,.,.,.,.
CC(C)COc1ccc(-c2nn(-c3ccccc3)cc2C(=O)Nc2nccs2)cc1,.,.,.,.,.,10.4
